# Screens from PubChem BioAssay.
# ELG1 repair inh: blocks ELG1-dependent DNA repair in HEK293T cells; HEK293T ELG1-luciferase reporter, luminescence, 16 h; DNA damage induced by 5-fluorouridine; Potency, µM (titrated, usually from 46.1 µM), usual class: inhibitors; 330,000 compounds, 2.3% hits; AID 504467; also: nearly all actives have a fitted effect of over 55% in size
#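 Cells (2,000 per well) received 5-fluorouridine plus test compound or DMSO and were incubated 16 hr at 37 °C, 5% CO2. Luciferase activity was read by luminescence 30 min after ONE-Glo addition; signal suppression marked inhibition of damage-induced ELG1 function.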
# B2AR arrestin: beta2AR (human) beta-arrestin recruitment activity; 330,000 compounds, 0.02% hits; AID 492947; Potency, µM (titrated, usually from 46.1 µM), usual class: activators; P07550; beta-arrestin recruitment to beta2AR, cell-based reporter; also: nearly all actives have a fitted effect of over 65% in size
# Target sequence (P07550 whole entry, looked up): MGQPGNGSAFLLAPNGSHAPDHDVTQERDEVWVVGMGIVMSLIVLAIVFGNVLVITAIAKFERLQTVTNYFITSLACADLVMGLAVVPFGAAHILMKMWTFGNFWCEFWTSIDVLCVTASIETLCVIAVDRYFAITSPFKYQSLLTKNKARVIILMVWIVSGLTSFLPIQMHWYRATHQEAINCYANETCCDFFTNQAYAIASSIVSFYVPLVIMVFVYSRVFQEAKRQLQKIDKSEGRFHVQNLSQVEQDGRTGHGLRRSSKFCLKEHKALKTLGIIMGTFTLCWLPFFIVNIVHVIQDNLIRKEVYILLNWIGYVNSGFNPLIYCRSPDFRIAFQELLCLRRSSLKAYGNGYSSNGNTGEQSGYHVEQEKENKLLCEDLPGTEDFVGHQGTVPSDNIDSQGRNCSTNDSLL
# TSHR antag: antagonists of human thyroid stimulating hormone receptor | P16473 | TSHR-expressing cells, TSH-stimulated cAMP HTRF, 2 h; hits give low values | activity change, negative = inhibition, % at 11.5 µM | 330,000 compounds, 0.2% hits | AID 504810;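 active = activity change below a set negative limit, meaning inhibition stronger than a set level, cut at about -70% in these data; inconclusive = activity change between two set negative limits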
#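 Competitive HTRF cAMP read-out (cryptate anti-cAMP antibody, cAMP-d2; 30 min, room temperature) in freshly harvested TSHR cells. Compounds added before TSH at EC80 (4nM final), followed by 2 hours' incubation at 37 deg C.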
# RORgamma inh: ROR gamma (mouse) transcription inhibition. P51450. Drosophila S2 Gal4-RORgamma UAS-luciferase reporter, 20 h. Potency, µM (series often up to 53.6 µM), most hits filed as inhibitors. 310,000 compounds, 5.4% hits; also: nearly all actives have a fitted effect of over 60% in size
#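 Stably transfected Drosophila Schneider cells are the test system, with ROR gamma fused to Gal4 and luciferase under UAS control; luminescence is read after 20 hr of 700 uM copper sulfate induction at ambient temperature.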
# VP16 counter: inhibits Gal4-VP16 luciferase reporter, ROR gamma counter-screen; Potency, µM (highest dose often 53.6 µM), hits mostly inhibitors; Drosophila S2 Gal4-VP16 UAS-luciferase, luminescence, 20 h; 310,000 compounds, 3.5% hits; AID 2546;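 also: Gal4-VP16 expression switched on by copper sulfate through the metallothionein promoter; nearly all actives have a fitted effect of over 50% in size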
# Hits are given with their value; - = inactive; ? = inconclusive; . = no result given; [ ] = another dose, or the depositor's remark. Shown are actives, neighbours in structure and some others; about 7.5% of the full set was active somewhere. Unless noted, calls follow the shape of the dose curve; as a rule, active = well fitted curve in the direction sought with a large enough effect; inconclusive = small, poorly fitted or top-dose-only effect, or another doubt; inactive = no such curve, though single readings can be large; an effect the other way counts as inactive or inconclusive.
SMILES,ELG1 repair inh,B2AR arrestin,TSHR antag,RORgamma inh,VP16 counter
O=C(COc1ccc(Cl)cc1Cl)N/N=C/CCc1ccccc1,-,-,-,-,-
COc1cccc(C(=O)NNC(=O)C(=O)Nc2ccc(OC)cc2OC)c1,-,-,.,14.1µM,-
COc1ccc(C(=O)Nc2nccs2)cc1OC,?,-,-,-,?
COC(CN(C)C(=O)C1CCCN(S(=O)(=O)c2ccc3c(c2)oc(=O)n3C)C1)OC (stereo unspecified),-,-,-,-,-
N#Cc1c(N)nc2c(c1-c1cccnc1)CCCCC2,13µM,-,-,-,-
O=C(Nc1cccc(-c2cccc(Cl)c2)c1)C1CCN(Cc2ccon2)CC1,-,-,-,?,?
COC(=O)c1ccc(NN=Nc2ccc(C)cc2)cc1,?,-,-,-,-
Cc1cccc(C)c1OCC(=O)Nc1ccc2c(c1)OCCO2,?,-,-,-,2.2µM
COc1cc(-c2nc3ccc(N4CCN(C)CC4)cc3[nH]2)cc(OC)c1OC,?,-,-,7.1µM,?
Cc1cccc(C(=O)O/N=C(\N)Cc2cccc3ccccc23)c1,-,-,-,?,11.2µM
O=C(CCN1CCOCC1)Nc1cc(C(=O)Nc2ccccc2F)ccc1N1CC2CC(C1)c1cccc(=O)n1C2 (stereo unspecified),-,-,-,-,-
Cn1nc(C(=O)OCC(=O)Nc2ccc(SC(F)F)cc2)c2ccccc2c1=O,-,-,.,.,.
COc1ccc(C2CC(c3ccccc3)Oc3c(C)ccc(C)c32)cc1 (stereo unspecified),.,.,.,-,-
Cc1cc(CNC(=O)c2cccnc2Cl)c2ccccc2n1,5.17µM,-,-,?,-
COC(=O)c1cccc(Nc2nc(-c3cccnc3)nc3ccccc23)c1,7.3µM,-,-,-,-
CCN(CC)CCCCn1c(-c2ccccc2)nc2c(NCCOC)nc(C)nc21,.,.,.,-,-
Cc1ccnc(NC(=O)c2ccc(C(=O)c3ccccc3)cc2)c1,?,-,-,.,.
CCOc1cc(CNc2ccc(O)cc2)ccc1OCc1ccc(Cl)cc1Cl,?,-,-,16µM,?
CCOC(=O)C(CSCC(=O)c1ccc(Cl)cc1Cl)NC(=O)OC(C)(C)C (stereo unspecified),-,-,-,?,?
NNC(=O)c1ccc(N2CCc3ccccc32)c([N+](=O)[O-])c1,-,-,-,?,-
COC(=O)[C@@]1(Cc2ccc(F)cc2)[C@H]2c3cc(C(=O)N4CCCC4)n(CCc4c[nH]c5cc(F)ccc45)c3C[C@H]2CN1C(=O)c1ccccc1,.,.,.,-,-
CCNC(=S)N/N=C/c1sc(N2CCCCC2)nc1-c1cccs1,?,-,-,?,17.8µM
O=[N+]([O-])c1cc(F)c2cccnc2c1O,21µM,-,-,1.3µM,3.2µM
Cc1ccc(C(=O)Nc2cccnc2)cc1Cl,?,-,-,-,-
COc1ccc(CCNC(=O)C2CCCN(c3nc4ccccc4s3)C2)cc1OC (stereo unspecified),18µM,-,-,-,-
SMILES,ELG1 repair inh,B2AR arrestin,TSHR antag,RORgamma inh,VP16 counter
O=C(N/N=C\c1ccncc1)c1ccc(Br)s1,?,-,-,-,-
O=C(c1ccc(S(=O)(=O)N2CCCC2)cc1)N1CCC(CN2C(=O)c3cccc4cccc(c34)C2=O)CC1,10.3µM,-,-,?,-
COCO[C@H]([C@@H](C)C=C(Br)Br)[C@@H](C)COCc1ccc(OC)cc1,.,.,.,-,-
Cc1cccc(N2C(=O)N3[C@H](c4ccc(Br)cc4)[C@@H]4C(=O)N(C(C)(C)C)C(=O)[C@@H]4[C@]3(C)C2=O)c1,-,-,-,-,-
COc1cc(C(=O)OCC(=O)N2CCC(C)CC2)cc2c1OCCO2,-,-,-,.,.
CC(O)[C@H]1CNC(=S)N1CCc1cccc(F)c1 (stereo partly specified),-,-,-,-,-
O=[N+]([O-])c1cccc(-c2ccc(/C=N/NC(=S)Nc3ccccc3)o2)c1,-,-,-,0.089µM,2.5µM
CC(=O)Nc1ccc(OC(=O)c2ccccc2OC(C)=O)cc1,.,.,.,-,?
CC1=C(/C=C/C(C)=C\C=C\C(C)=C\C=C\C=C(C)\C=C\C=C(C)\C=C\C2=C(C)C[C@@H](O)CC2(C)C)C(C)(C)C[C@H](O)C1,.,.,.,?,-
O=C(COc1ccccc1)Nc1nc2ccccc2[nH]1,?,-,-,?,.
CNc1nc(=S)[nH]c2ccccc12,-,-,-,-,-
COC(=O)Cn1c(CN(C)Cc2ccccc2)nc2c1c(=O)n(C)c(=O)n2C,-,-,-,?,13µM
COc1ccc(S(=O)(=O)N2CCCCC2)cc1NC(=O)CN(Cc1ccco1)Cc1ccco1,?,-,-,.,.
CCOC(=O)c1c(OCC)[nH]c2c1cc(O)c1ccccc12,20.6µM,-,-,?,?
CCOc1cc(/C=C\[N+](=O)[O-])ccc1OCC(=O)N1CCOCC1,-,-,-,4.47µM,5.62µM
COc1ccc(S(=O)(=O)N2CCC3(CC2)CC(=O)c2ccccc2O3)cc1C,-,-,-,.,.
CCCC[C@@H]1CNC(=S)N1CCCc1cc(OC)c(OC)c(OC)c1,?,-,-,8.91µM,?
Cc1cc(C)cc(-c2cc3c(c(-c4c(O)c(-c5cc(C)cc(C)c5)cc5c4CCCC5)c2O)CCCC3)c1,.,.,.,-,-
CC(=O)NC(=S)Nc1ccccc1N1CCCCC1,-,-,-,2.5µM,7.1µM
CCc1nc2ccccc2n1Cc1ccccc1F,-,-,-,10µM,-[10 µM]
COc1ccccc1N1CCN(CCCn2c(=S)[nH]c3ccccc3c2=O)CC1,?,-,-,13µM,?
O=C(O)c1cccc(Nc2nc(-c3cccnc3)nc3ccccc23)c1,-,-,-,-,-
CCCCOc1cccc(OCC(=O)Nc2nc3ccccc3[nH]2)c1,-,-,-,16µM,?
Cc1ccc2oc(-c3ccc(C)c(NC(=S)NC(=O)c4cccs4)c3)nc2c1,?,-,-,7.08µM,7.08µM
COc1ccc([C@H]2CC(=O)C=C(c3ccc(Cl)c(C(F)(F)F)c3)C2)cc1,-,-,-,.,.
SMILES,ELG1 repair inh,B2AR arrestin,TSHR antag,RORgamma inh,VP16 counter
O=C(C1=C[C@H](c2ccc3c(c2)OCO3)C[C@H](OCc2ccc(CO)cc2)O1)N1CCCCCCC1,-,-,-,14µM,-
CCCOc1cccc(OCC(=O)Nc2nc3ccccc3[nH]2)c1,-,-,-,10µM,?
COc1c(Cl)cnn(-c2ccccc2)c1=O,-,-,-,-,-
Cc1ccc([N+](=O)[O-])c(C)c1,.,.,.,-,-
Cc1ccc2nc(SC(C(=O)c3ccccc3)c3ccccc3)nc(C)c2c1 (stereo unspecified),-,-,-,?,16µM
CN(CC1CCCO1)S(=O)(=O)c1ccc(C(=O)N2CCN(c3ccccc3)CC2)cc1 (stereo unspecified),23.1µM,-,-,-,-
